# In the supplement of paper PMC6522484:
# ± gives the standard deviation of the averaged measurements.
# Test system: HCT116
# Assay: TCF/Wnt firefly luciferase reporter signal relative to plate median (fraction of plate median); higher = higher Wnt reporter signal
# Conditions: 10 µM; treatment time 24 h; reporter: TCF4/Wnt
# Method in brief: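 Colorectal cancer cell lines stably transduced with lentiviral TCF/Wnt firefly luciferase reporters (7TFP or TCF4/Wnt) were seeded in 384-well plates. 24 h later they received kinase inhibitor library compounds at a final 10 µM for 24 h. Parallel plates were read for firefly luciferase or CellTiterGlo luminescence on a Tecan F500 reader. Each well's signal was normalised to the plate median (webcellHTS2, additive, no log transformation), and the mean of two independent replicates is reported.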
row,SMILES,TCF/Wnt firefly luciferase reporter signal
1,CC(C)(C)c1cc(/C=C(\C#N)C(N)=S)cc(C(C)(C)C)c1O [Tyrphostin AG 879 (AG 879)],0.791 ± 0.12
2,C=CC(=O)Nc1cc2c(Nc3ccc(F)c(Cl)c3)ncnc2cc1OCCCN1CCOCC1 [CI-1033 (Canertinib)],1 ± 0.19
3,NCC(=O)Nc1ccc(-n2nc(C(F)(F)F)cc2-c2ccc3c(ccc4ccccc43)c2)cc1,0.606 ± 0.18
4,COc1ccc(-c2cc3c(C)nc(N)nc3n([C@H]3CC[C@H](OCCO)CC3)c2=O)cn1,0.591 ± 0.039
5,Clc1ccc(C2(c3ccc(-c4cn[nH]c4)cc3)CCNCC2)cc1,0.871 ± 0.024
6,C[S+]([O-])c1ccc(-c2nc(-c3ccc(F)cc3)c(-c3ccncc3)[nH]2)cc1 (stereo unspecified),1.26 ± 0.38
7,C=CC(=O)Nc1ccc2ncnc(Nc3ccc(OCc4cccc(F)c4)c(Cl)c3)c2c1,0.686 ± 0.33
8,CCn1nnc2c(N3CCOCC3)nc(-c3ccc(NC(=O)Nc4ccc(C(=O)N5CCN(C)CC5)cc4)cc3)nc21,0.59 ± 0.19
9,O=c1cc(N2CCOCC2)oc2c(-c3cccc4c3sc3ccccc34)cccc12,1.73 ± 0.64
10,Cc1cnc(Nc2ccc(N3CCN(C)CC3)cc2)nc1Nc1cccc(S(=O)(=O)NC(C)(C)C)c1,2.98 ± 0.97
11,COc1ccc(S(=O)(=O)N(C(C)=O)c2ccccc2/C=C/c2cc[n+]([O-])cc2)cc1,0.278 ± 0.0071
12,COc1cc2ncnc(Nc3ccc(F)c(Cl)c3)c2cc1OCCCN1CCOCC1 [Gefitinib (Iressa)],0.76 ± 0.24
13,CN1CCN(c2cccc(Nc3nc4c(-c5ccc(S(C)(=O)=O)cc5)cccn4n3)c2)CC1,1.32 ± 0.7
14,CC(=O)Nc1nc(C)c(-c2ccc(Cl)c(S(=O)(=O)NCCO)c2)s1,1.09 ± 0.085
15,CCC[C@H](NC(=O)/C(C#N)=C/c1cccc(Br)n1)c1ccccc1,0.0353 ± 0.0076
16,CCS(=O)(=O)c1cccc(-c2cc(C(=O)NC3CCN(C)CC3)c(C)c3[nH]c4ncc(C)cc4c23)c1,0.565 ± 0.24
17,CC(C)n1nc(-c2ccc3oc(N)nc3c2)c2c(N)ncnc21,0.569 ± 0.26
18,COc1cc2c(N3CCN(C(=O)Nc4ccc(OC(C)C)cc4)CC3)ncnc2cc1OCCCN1CCCCC1 [Tandutinib (MLN518)],1.08 ± 0.035

row,SMILES,TCF/Wnt firefly luciferase reporter signal
1,O=C1NC(=O)C(c2ccccc2[N+](=O)[O-])=C1Nc1ccc(O)c(Cl)c1,2.56 ± 0.96
2,COc1cccc(-c2cc(=O)c3ccccc3o2)c1N,1.25 ± 1
3,Cc1ccc(NC(=O)c2ccc(CN3CCN(C)CC3)cc2)cc1Nc1nccc(-c2cccnc2)n1 [Imatinib (Gleevec)],1.42 ± 0.23
4,COc1cc2c(Nc3ccc(NC(=O)c4ccccc4)cc3)ncnc2cc1OCCCN1CCOCC1,1.42 ± 0.23
5,CC(C)CC(=O)Nc1n[nH]c2c1CN(C(=O)C1CCN(C)CC1)C2(C)C,0.193 ± 0.053
6,CNC(=O)Nc1ccc(-c2nc(N3CC4CCC(C3)O4)c3cnn(C4CCC5(CC4)OCCO5)c3n2)cc1,0.617 ± 0.14
7,CCOc1cc2ncc(C#N)c(Nc3ccc(OCc4ccccn4)c(Cl)c3)c2cc1NC(=O)/C=C/CN(C)C [Neratinib (HKI-272)],0.53 ± 0.33
8,N#CCNC(=O)c1ccc(-c2ccnc(Nc3ccc(N4CCOCC4)cc3)n2)cc1,1.31 ± 0.25
9,Cc1ncc(-c2ccnc(Nc3ccc(S(C)(=O)=O)cc3)n2)n1C(C)C,0.156 ± 0.042
10,O=C(O)c1ccc2c(c1)nc(Nc1cccc(Cl)c1)c1ccncc12 [cx-4945 (Silmitasertib)],0.627 ± 0.36
11,CC(=O)Nc1cccc(-n2c(=O)n(C3CC3)c(=O)c3c(Nc4ccc(I)cc4F)n(C)c(=O)c(C)c32)c1,1.32 ± 0.58
12,Nc1ncnc2c1c(-c1cccc(OCc3ccccc3)c1)cn2C1CC(CN2CCCC2)C1 (stereo unspecified),0.75 ± 0.29
13,COc1cc2c(Oc3ccc(NC(=O)C4(C(=O)Nc5ccc(F)cc5)CC4)cc3F)ccnc2cc1OCCCN1CCOCC1,1.2 ± 0.28
14,CCN1CCN(c2ccc(Nc3cc(N(C)C(=O)Nc4c(Cl)c(OC)cc(OC)c4Cl)ncn3)cc2)CC1,0.852 ± 0.15
15,Cc1[nH]c(/C=C2\C(=O)Nc3ccccc32)c(C)c1CCC(=O)O,1.4 ± 0.59
16,CN1CCN(c2ccc3nc(-c4c(N)c5c(F)cccc5[nH]c4=O)[nH]c3c2)CC1 [Dovitinib Dilactic acid (TKI258 Dilactic acid)],0.784 ± 0.52
17,Cc1[nH]c(/C=C2\C(=O)Nc3ccc(S(=O)(=O)Cc4c(Cl)cccc4Cl)cc32)c(C)c1C(=O)N1CCC[C@@H]1CN1CCCC1,0.7 ± 0.88
18,COc1cc(Nc2ncc(F)c(Nc3ccc4c(n3)NC(=O)C(C)(C)O4)n2)cc(OC)c1OC [R406(free base)],1.38 ± 0.37
